Measured values from PubChem BioAssay (NCATS).
Inconclusive results are not listed. A call without a number means that no potency is given here. The source made the active and inactive calls. The call rests on the fitted dose curve; in most records, active means well fitted inhibition curve with a large enough effect; inconclusive means small, poorly fitted or top-dose-only effect; inactive means flat fitted curve, though single readings scatter.

System: CP269
Test: qHTS profiling for inhibitors of Plasmodium falciparum proliferation (AID 504749); further: nearly all actives have a fitted effect of over 60% in size
Details: P. falciparum in erythrocytes, SYBR Green DNA, 72 h; series mostly up to 28.7 µM
Method in brief: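 SYBR Green fluorescence (ex 485 nm, em 535 nm) reports parasite DNA after 72 h compound exposure of infected red cells at 0.3% parasitemia, 2.5% hematocrit; signal normalized to 0.29 uM artemisinin and vehicle wells.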
Potency means the concentration at half of the fitted maximal effect.

Structure (SMILES) | Potency
CCCCC[C@H](O)/C=C/[C@H]1[C@H](O)CC(=O)[C@@H]1C/C=C\CCCC(=O)O | inactive
C(=C\c1ccncc1)/c1ccccc1 | inactive
O=C1N=C2SCCN2C(=O)C1Cc1ccc(Cl)cc1 (centres undefined) | inactive
CCCCCCCCCCCC(=O)N(CCO)CCO | inactive
Cc1nc(NS(=O)(=O)c2ccc(N)cc2)nc(C)c1Br | inactive
O=c1[nH]c(=O)n([C@H]2C[C@H](O)[C@@H](CO)O2)cc1/C=C/Br | inactive
CC12CCC(C[N+](C)(CCC[N+](C)(C)C)C1)C2(C)C (centres undefined) | inactive
CC(C)NCC(O)COc1ccccc1-n1cccc1 (centres undefined) | inactive
F[Si-2](F)(F)(F)(F)F | inactive
CN(Cc1ccccc1)Cc1ccccc1 | inactive
O=[n+]1ccn([O-])c2ccccc21 | inactive
OCC(O)CO | inactive
CC(=O)NCCCS(=O)(=O)O | inactive
CCN(CC)CCOc1ccc2nc(N(C)C)sc2c1 | inactive
Cc1cccc(Nc2ncccc2C(=O)O)c1C | inactive
CCCCC(CC)CCC(CC(C)C)OS(=O)(=O)O (centres undefined) | inactive
C[C@H](N)C(=O)N[C@@H](C)P(=O)(O)O | inactive

Structure (SMILES) | Potency
CC(=O)Nc1ccc(NC(=S)NC(=O)c2ccc(C(C)(C)C)cc2)cc1 | inactive
CO/N=C(\C(=O)N[C@@H]1C(=O)N2C(C(=O)[O-])=C(C[n+]3cccc4c3CCC4)CS[C@H]12)c1csc(N)n1 | inactive
Cc1cc(-c2ccc(N=Nc3ccc4c(S(=O)(=O)O)cc(S(=O)(=O)O)c(N)c4c3O)c(C)c2)ccc1N=Nc1ccc2c(S(=O)(=O)O)cc(S(=O)(=O)O)c(N)c2c1O | inactive
CCC(C(=O)NC(N)=O)c1ccccc1 (centres undefined) | inactive
Cn1cc(NC(=O)c2cc(NC(=O)c3cc(NC=O)cn3C)cn2C)cc1C(=O)NCCC(=N)N | 7.57 µM (active)
CCc1ncnc2cc(OC)c(OC)cc12 | inactive
Cc1ncc(C[n+]2csc(CCO)c2C)c(N)n1 | inactive
O[C@@H]([C@H](O)[C@H](O)CBr)[C@H](O)CBr | inactive
O=[N+]([O-])c1c(Cl)cccc1-c1c[nH]cc1Cl | inactive
C[C@@](Cc1ccc(O)c(O)c1)(NN)C(=O)O | inactive
CC(=O)Oc1cc(C(F)(F)F)ccc1C(=O)O | inactive
CCCCC | inactive
O=P(O)(O)CP(=O)(O)O | inactive
CCCCC[C@H](O)/C=C/[C@@H]1[C@H]2C/C(=C/CCCC(=O)O)O[C@H]2C[C@H]1O | inactive
C[Si](C)(C)O[Si](C)(C)C | inactive
O.O.O.O.O.O.O.O=S(=O)([O-])[O-].[Co+2] | 7.57 µM (active)
Cc1c(C)c2c(c(C)c1OC(=O)CCC(=O)O)CC[C@@](C)(CCC[C@H](C)CCC[C@H](C)CCCC(C)C)O2 | inactive
